The list is not random: actives were taken first. Their share in the collection is about 1%.
gsp agonist = activates gsp, the McCune-Albright syndrome mutation; gsp mutant cells, cAMP HTRF, 30 min; AID 624287; Potency, µM (titrated, usually from 76.9 µM), for inactives: at the top dose activation (cAMP increase), hits mostly activators; 340,000 compounds, 0.13% hits; active = well fitted activation curve with a large enough effect; inconclusive = small, poorly fitted or top-dose-only effect, or another doubt; inactive = no such curve, though single readings can be large or run the other way; cell line not stated here;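 note: phosphodiesterase inhibitor Ro 20-1724 added with compounds to block cAMP breakdown; potency is the fitted concentration of half-maximal effect; nearly all actives have a fitted effect of over 60% in size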
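Cells stably selected in G418 were plated at 2000/well, grown 16-24 hr, then given compounds in DMSO with the PDE inhibitor […] (300 uM solution added) for 30 min at 37C; cAMP was read by HTRF.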
gsp antag = gsp mutant antagonism | Potency, µM (titrated, usually from 76.9 µM), without a hit: at the top dose activity change, negative = inhibition, most hits filed as inhibitors | 340,000 compounds, 0.4% hits | gsp-mutant cells, cAMP HTRF, 30 min; calls by dose curve; cell line not stated here;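 note: intracellular cAMP measured with PDE inhibitor Ro 20-1724 present during compound exposure; potency is the fitted concentration of half-maximal effect; % is set by controls: 0 for no effect and ±100 for the full control effect; nearly all actives have a fitted effect of over 65% in size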
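Measurement of cellular cAMP by homogeneous time-resolved fluorescence following a 30 min compound exposure at 37C. The PDE inhibitor […] was present throughout; the assay buffer was DPBS with 0.05% BSA and 0.005% Tween 20.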
RXFP1 antag = RXFP1 (human) relaxin receptor antagonism | HEK293-RXFP1, relaxin-stimulated cAMP HTRF, 30 min; stronger effect = lower value | activity change, negative = inhibition, % at 57.5 µM | 350,000 compounds, 0.59% hits | AID 1259400;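 active = activity change of -60% or lower, but not beyond a set lower limit; inconclusive = change between -60% and -40%, or beyond the set limit; inactive = change above -40%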; note: % is set by controls: 0 for no effect and ±100 for the full control effect
TSHR antag = human thyrotropin receptor antagonism; P16473; TSHR-expressing cells, TSH-stimulated cAMP HTRF, 2 h; stronger effect = lower value; activity change, negative = inhibition, % at 11.5 µM; 330,000 compounds, 0.2% hits; AID 504810;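 active = activity change below a set negative limit, meaning inhibition stronger than a set level, cut at about -70% in these data; inconclusive = activity change between two set negative limits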; note: % is set by controls: 0 for no effect and ±100 for the full control effect
Target sequence (P16473 whole entry, looked up): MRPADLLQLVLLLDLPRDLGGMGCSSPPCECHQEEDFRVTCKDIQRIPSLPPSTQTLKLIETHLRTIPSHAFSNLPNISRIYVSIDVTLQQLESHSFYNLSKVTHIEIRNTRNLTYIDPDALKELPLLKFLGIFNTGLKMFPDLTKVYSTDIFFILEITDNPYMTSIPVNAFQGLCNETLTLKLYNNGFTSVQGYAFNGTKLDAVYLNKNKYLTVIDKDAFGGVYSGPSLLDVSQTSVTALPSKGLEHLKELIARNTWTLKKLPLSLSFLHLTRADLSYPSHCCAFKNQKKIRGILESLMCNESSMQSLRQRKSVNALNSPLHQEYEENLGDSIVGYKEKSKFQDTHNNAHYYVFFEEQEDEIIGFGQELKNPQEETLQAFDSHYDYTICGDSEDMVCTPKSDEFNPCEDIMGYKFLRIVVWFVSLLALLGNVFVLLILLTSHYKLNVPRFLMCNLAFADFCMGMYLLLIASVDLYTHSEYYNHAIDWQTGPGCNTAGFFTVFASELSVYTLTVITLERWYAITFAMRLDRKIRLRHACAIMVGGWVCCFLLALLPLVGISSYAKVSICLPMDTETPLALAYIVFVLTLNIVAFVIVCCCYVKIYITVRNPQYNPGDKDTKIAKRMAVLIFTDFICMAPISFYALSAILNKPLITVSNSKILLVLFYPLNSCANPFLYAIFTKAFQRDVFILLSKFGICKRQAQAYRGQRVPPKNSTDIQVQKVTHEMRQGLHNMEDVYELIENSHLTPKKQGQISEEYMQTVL
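Competitive HTRF cAMP read-out (cryptate anti-cAMP antibody, cAMP-d2; 30 min, room temperature) in freshly harvested TSHR cells. Compounds added before TSH at EC80 (4nM final), followed by 2 hours' incubation at 37 deg C.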
RXFP1 agonist = agonists of human relaxin receptor RXFP1; Q9HBX9; AID 2676; 370,000 compounds, 0.3% hits; Potency, µM (highest dose often 57.5 µM), for inactives: top-dose activation, most hits filed as activators; HEK293T-RXFP1 cAMP TR-FRET, 30 min; response scale: percent of porcine relaxin response, buffer zero; active = well fitted activation curve with a large enough effect; inconclusive = small, poorly fitted or top-dose-only effect; note: potency is the fitted concentration of half-maximal effect; % is set by controls: 0 for no effect and ±100 for the full control effect; nearly all actives have a fitted effect of over 60% in size
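HEK293 cells stably expressing RXFP1, treated 30 min at 37C with compounds plus PDE4 inhibitor Ro 20174; cAMP measured by HTRF TR-FRET. Normalized to buffer and 29 nM porcine relaxin; EC50 by Hill fit.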
* = called active by the depositor; u = inconclusive; x = no result given; [ ] = dose if it differs, or a comment.

SMILES | gsp agonist | gsp antag | RXFP1 antag | TSHR antag | RXFP1 agonist
CCn1ccc(NS(=O)(=O)c2ccc(N)cc2)nc1=O | x | x | -16 | x | x
CCOc1ccc(NC(=O)Cn2sc3nc(C)cc(C)c3c2=O)cc1 | -2%[15.4 µM] | -2% | -66* | -7 | 6%
COC(=O)c1ccc2nc(NC(=O)C3CCCCC3)sc2c1 | -44% | 3% | -9 | 15 | 6%
Cc1ccc(C)c(-n2cc(CNCCCn3cccn3)c(-c3ccccc3)n2)c1 | -32%[15.4 µM] | 1% | -21 | 10 | -1%
O=C(NCc1ccc2c(c1)OCO2)c1nc(S(=O)(=O)Cc2ccccc2)ncc1Cl | -13%[15.4 µM] | 11% | -39 | -11 | 4%
O=C(Nc1sc2c(c1C(=O)O)CCC2)c1ccccc1 | 2% | 22µM* | -6 | -26 | 1%
COc1ccc(-n2c(SCC(=O)Nc3ccccc3)nc(O)cc2=O)cc1 | 25% | -12% | -39 | -26 | -2%
Cc1ccccc1N1CCN(Cc2ccc(Br)o2)CC1 | 10%[15.4 µM] | 4% | -65* | 17 | 1%
O=C(Nc1nc(-c2ccccc2)cs1)C1CCCN(S(=O)(=O)c2ccccc2)C1 (stereo not drawn) | -8% | -29% | -11 | -75* | 0%
COc1ccc(-n2c(SCC(=O)Nc3cccc4ccccc34)nc(O)cc2=O)cc1 | 3%[15.4 µM] | -26% | -66* | -6 | 3%
Cc1ccc(S(=O)(=O)N2CCCC(C)C2)cc1 (stereo not drawn) | -14% | -3% | -4 | 9 | 0%
Cc1ccc(S(=O)(=O)c2cn(Cc3cccc(F)c3)c3cc(N4CCCC4)c(F)cc3c2=O)cc1 | x | x | -17 | x | 8%
CCCCN1C(C(=O)c2ccccc2)=C(OC(C)=O)c2ccccc2S1(=O)=O | x | x | -63* | x | 3%
O=C(Nc1ccc2nc(SCC(=O)N3CCCC3)sc2c1)c1cccc(Cl)c1 | x | x | -34 | x | 2%
NC(=O)c1ccsc1NC(=O)COC(=O)/C=C/c1ccccc1[N+](=O)[O-] | -5%[15.4 µM] | 1% | -34 | -19 | x
Fc1ccc2[nH]c3c(N4CCc5ccccc5C4)ncnc3c2c1 | 8%[15.4 µM] | u | -31 | u | -1%
CCN=c1sc2ccccc2n1CC(O)COc1ccccc1 (stereo not drawn) | 4% | -6%[15.4 µM] | -68* | -3 | -2%
Cc1cc(C)n2nc(C(=O)N3CCN(c4ccc([N+](=O)[O-])cc4)CC3)nc2n1 | 26% | 11µM* | x | -1 | 24%
CCc1ccc(NC(=O)CCC(=O)c2ccccc2)cc1 | -5% | 35µM* | 3 | 7 | -3%
CCCn1c(SCC(=O)N2CCc3ccccc3C2)nc2c1c(=O)n(C)c(=O)n2C | 32µM* | 11% | 4 | -1 | u
CCCNC(=O)CN1C(=O)c2c(c3ccccc3n2C)C1c1ccc(OC)cc1 (stereo not drawn) | x | x | -5 | x | -1%
CCC1CN(C(=O)N2CCC(C(=O)NCCCc3ccccc3)CC2)c2cc(C)ccc2O1 (stereo not drawn) | x | x | -69* | x | 0%
CCN(C(=O)CCN1C(=O)/C(=C/c2ccccc2)SC1=S)C1CCS(=O)(=O)C1 (stereo not drawn) | u | 28µM* | 0 | -8 | -2%
COc1ccc(-c2csc(NC(=O)CSc3n[nH]c(C)n3)n2)cc1 | 6% | 35µM* | -25 | -31 | 0%
Cc1cccc(NS(=O)(=O)c2cccc(C(=O)N3CCN(c4ccccn4)CC3)c2)c1 | -47% | u | -3 | 6 | 0%
SMILES | gsp agonist | gsp antag | RXFP1 antag | TSHR antag | RXFP1 agonist
Cc1ccc(NC(=O)Cn2cc(C(=O)c3ccco3)c3ccccc32)cc1C | x | x | -15 | x | 4%
CCN(CC)CCCNC(=S)N1CCN(c2nc(-c3ccc(F)cc3)cs2)CC1 | 2%[15.4 µM] | 11% | -74* | 31 | 1%
CCn1c(=O)c2c(nc(C=Cc3ccc(OC)c(OC)c3)n2C)n(CC)c1=O | x | x | -11 | x | x
COc1ccc(CC(=O)NNS(=O)(=O)c2ccccc2[N+](=O)[O-])cc1OC | -5%[15.4 µM] | -11% | 9 | 0 | -5%
CCn1nc(C)cc1-c1nnc(Sc2ncc([N+](=O)[O-])s2)n1C | 8% | 11% | -73* | -92* | 1%
COc1ccc(CCNC(=O)c2cc(S(=O)(=O)N3CCC4(CC3)OCCO4)ccc2F)cc1OC | u | 11µM* | -23 | -6 | -2%
O=C(CSc1nc(-c2ccc(F)cc2)[nH]c1-c1ccc(F)cc1)Nc1ccc2c(c1)OCCO2 | x | x | u | x | 2%
CC(C)c1nc(N2CCN(C(=O)c3ccco3)CC2)c(C#N)c2c1COC(C)(C)C2 | -10% | -11% | -61* | -14 | 3%
COc1ccc(CCNc2oc(Cc3cccc4ccccc34)nc2C#N)cc1OC | -18% | u | 0 | -24 | 1%
CC1(CCc2ccccc2)NC(=O)N(CC(=O)N2CCc3ccccc32)C1=O (stereo not drawn) | -1% | x | 3 | x | x
Cc1ccc(S(=O)(=O)N2CCOCC2)cc1NC(=O)CSc1ccc(Cl)cc1 | -42% | -3% | -10 | -7 | 1%
O=C1C(Cl)=C(Nc2ccc3cn[nH]c3c2)C(=O)c2ccccc21 | 4%[15.4 µM] | u | u | -90* | 0%
CCOC(=O)c1ccc(NC(=O)c2csc3c2CCCC3)cc1 | x | x | -93* | x | -2%
COc1ccc(CNC(=O)c2cc(-c3ccc(OC)c(OC)c3)nc3n[nH]c(-c4ccc(C)cc4)c23)cc1 | x | x | -10 | x | 8%
Cc1ccc(/C=N/n2c(-c3cccnc3)n[nH]c2=S)s1 | -20% | 7.9µM* | 10 | 22 | 0%
O=C(OCc1cc(=O)n2nc(-c3cccs3)sc2n1)c1cccc(F)c1 | x | x | x | x | -1%
Clc1ccccc1/C=C/C=N/Nc1nc(N2CCOCC2)nc(N2CCOCC2)n1 | -7%[15.4 µM] | 13µM* | -23 | -14 | -1%
Cc1onc(-c2ccccc2)c1C(=O)Nc1cccc2nsnc12 | 35µM* | 21% | -4 | -3 | u
Brc1ccc2[nH]c3c(N4CCc5ccccc5C4)ncnc3c2c1 | 11% | -20% | -6 | -77* | 1%
CCOCCOC(=O)/C=C/c1ccc(OC)cc1 | x | x | 32 | x | x
N#Cc1c(N)nc(SCC(=O)OCc2ccccc2)c(C#N)c1-c1ccco1 | 25% | 4% | 7 | -78* | 2%
Cc1nn(CCCC(=O)NCc2ccccc2)c(=O)c2nccn12 | u | 9% | 20 | 8 | 28µM*
Cc1ccc(NC2=NCC(=O)N2C2CCCC2)cc1C | -30%[15.4 µM] | 3% | -69* | -1 | -2%
NC(=S)n1[nH]c(-c2ccc([N+](=O)[O-])cc2)c(N=Nc2ccccc2[N+](=O)[O-])c1=O | 1% | -10% | -5 | 6 | 0%
CCOC(=O)C1CCN(S(=O)(=O)c2cccc3nonc23)CC1 | -27% | -8% | -1 | 1 | 0%

Source: PubChem BioAssay (National Center for Advancing Translational Sciences (NCATS))
